Experimental data as given in the supplement of paper PMC4100887.
Where a name gives a salt, the structure may show the parent alone. ± gives the standard deviation of the averaged measurements.

How the values were obtained:
IMR-90 = assay: relative cell viability (ATPlite) vs untreated control (fraction); higher = less toxic; conditions: 1 µM; 72 h
K562 [1] = assay: as above; conditions: 1 µM; 72 h
K562 [2] = assay: relative cell viability (ATPlite) vs untreated control, with imatinib (fraction); higher = less toxic; conditions: 1 µM; 72 h; imatinib 0.125 µM

Row | SMILES | relative cell viability (IMR-90) | relative cell viability (K562 [1]) | relative cell viability (K562 [2])
1 | COc1ccc2c(c1)c(C1=C(c3c[nH]c4ccccc34)C(=O)NC1=O)cn2CCCN(C)C | 0.969 ± 0.082 | 0.872 ± 0.06 | 0.755 ± 0.051
2 | COc1cc2ncnc(Nc3cccc(O)c3)c2cc1OC [WHI-P180, Hydrochloride] | 0.912 ± 0.092 | 0.747 ± 0.073 | 0.366 ± 0.045
3 | N#CC(c1ccnc(NCCc2cccnc2)n1)c1nc2ccccc2s1 (centres undefined) [JNK Inhibitor V] | 1.01 ± 0.077 | 0.851 ± 0.092 | 0.703 ± 0.056
4 | O=c1cc(N2CCOCC2)oc2c1ccc1ccccc12 [DNA-PK Inhibitor II] | 1 ± 0.061 | 0.815 ± 0.041 | 0.754 ± 0.023
5 | Brc1c(Br)c(Br)c2n[nH]nc2c1Br [Casein Kinase II Inhibitor I] | 1 ± 0.059 | 0.952 ± 0.068 | 0.833 ± 0.03
6 | CCC(=O)Nc1ccc2ncnc(Nc3cccc(Br)c3)c2c1 | 0.982 ± 0.058 | 0.903 ± 0.031 | 0.743 ± 0.05
7 | O=c1cc(N2CCNCC2)oc2c(-c3ccccc3)cccc12 | 0.987 ± 0.049 | 0.828 ± 0.11 | 0.76 ± 0.034
8 | COc1cc2ncnc(Nc3ccc(Cl)cc3Cl)c2cc1OC [Ste11 MAPKKK Activation Inhibitor] | 0.946 ± 0.13 | 0.802 ± 0.084 | 0.71 ± 0.076
9 | Cc1cc(C=C2C(=O)C=CC2=O)cc(C)c1O | 0.928 ± 0.045 | 0.736 ± 0.16 | 0.595 ± 0.12
10 | COc1ccc(COc2ccc(Cc3cnc(N)nc3N)cc2OC)cc1 [cFMS Receptor Tyrosine Kinase Inhibitor] | 1.05 ± 0.12 | 0.789 ± 0.061 | 0.699 ± 0.007
11 | CNc1cc2c(Nc3cccc(Br)c3)ncnc2cn1 | 1.04 ± 0.053 | 0.995 ± 0.043 | 0.807 ± 0.023
12 | Nc1nccc(-c2c(-c3ccc(F)cc3)ncn2C2CCNCC2)n1 | 0.923 ± 0.084 | 0.755 ± 0.05 | 0.662 ± 0.046
13 | CC(=O)c1ccc(N2CCOCC2)cc1O [DNA-PK Inhibitor III] | 1.02 ± 0.093 | 0.878 ± 0.059 | 0.782 ± 0.027
14 | CC(C)n1cnc2c(NCc3ccccc3O)nc(NCCCO)nc21 [Cdk Inhibitor, p35] | 1.04 ± 0.054 | 0.855 ± 0.056 | 0.779 ± 0.03
15 | COc1nccc(-c2c(-c3ccc(F)cc3)ncn2C2CCC(O)CC2)n1 (centres undefined) | 0.964 ± 0.038 | 0.86 ± 0.11 | 0.794 ± 0.067
16 | CS(=O)(=O)c1ccc(-c2nc(-c3ccc(F)cc3)c(-c3ccncc3)[nH]2)cc1 | 1.03 ± 0.08 | 0.831 ± 0.064 | 0.703 ± 0.043
17 | COc1cc2ncnc(Nc3ccc(NC(=O)c4ccccc4)cc3)c2cc1OC [Aurora Kinase Inhibitor II] | 0.92 ± 0.071 | 0.909 ± 0.055 | 0.783 ± 0.027

Row | SMILES | relative cell viability (IMR-90) | relative cell viability (K562 [1]) | relative cell viability (K562 [2])
18 | CCCCCCOC(=O)[C@]1(O)C[C@@H]2O[C@@]1(C)n1c3ccccc3c3c4c(c5c6ccccc6n2c5c31)C(=O)NC4 | 1.05 ± 0.14 | 0.825 ± 0.056 | 0.764 ± 0.02
19 | CC[C@H](CO)Nc1nc(NCc2ccc(-c3ccccn3)cc2)c2ncn(C(C)C)c2n1 [CR8, (R)-Isomer] | 0.297 ± 0.51 | 0.0971 ± 0.02 | 0.0846 ± 0.015
20 | COc1ccc(OC)c2c(=S)c3ccccc3[nH]c12 | 0.981 ± 0.051 | 0.927 ± 0.054 | 0.795 ± 0.041
21 | C[S+]([O-])c1ccc(-c2nc(-c3ccc(F)cc3)c(-c3ccncc3)[nH]2)cc1 (centres undefined) | 0.994 ± 0.062 | 0.921 ± 0.054 | 0.751 ± 0.048
22 | COc1cc2ncnc(Nc3ccc(Oc4ccccc4)cc3)c2cc1OC [Src Kinase Inhibitor I] | 0.956 ± 0.063 | 0.839 ± 0.088 | 0.692 ± 0.05
23 | O=C1Nc2ccc(Cl)cc2/C1=C/c1cc(Cl)c(O)c(Cl)c1 [PKR Inhibitor, Negative Control] | 0.968 ± 0.089 | 0.848 ± 0.072 | 0.721 ± 0.058
24 | N#CCCc1ccc2c(c1)-c1[nH]c3ccc([N+](=O)[O-])cc3c1CC(=O)N2 [Alsterpaullone, 2-Cyanoethyl] | 1 ± 0.039 | 0.307 ± 0.05 | 0.153 ± 0.036
25 | Cc1ccc([N+](=O)[O-])cc1S(=O)(=O)N(C)/N=C/c1cnc2ccc(Br)cn12 [PI 3-Kα Inhibitor VIII] | 0.166 ± 0.031 | 0.763 ± 0.071 | 0.681 ± 0.044
26 | Nc1[nH]nc2nnc(-c3c(-c4ccccc4)nn4ccccc34)cc12 | 1.03 ± 0.046 | 0.915 ± 0.036 | 0.779 ± 0.048
27 | O=C(c1ccccc1)c1ccc(N2CCOCC2)cc1O [DNA-PK Inhibitor V] | 1.01 ± 0.094 | 0.878 ± 0.066 | 0.756 ± 0.03
28 | CCC(CO)Nc1nc(NCc2ccccc2)c2ncn(C(C)C)c2n1 [Roscovitine, (S)-Isomer] | 1.04 ± 0.054 | 0.912 ± 0.081 | 0.729 ± 0.057
29 | NC(=O)c1ccc2nc(-c3ccc(Oc4ccc(Cl)cc4)cc3)[nH]c2c1 [Chk2 Inhibitor II] | 1.05 ± 0.097 | 0.778 ± 0.061 | 0.681 ± 0.027
30 | CC(C)[C@H](CO)Nc1nc(Nc2cccc(Cl)c2)c2ncn(C(C)C)c2n1 [Purvalanol A] | 1.04 ± 0.11 | 0.885 ± 0.065 | 0.75 ± 0.072
31 | CCCCc1c(-c2ccc(O)cc2)[nH]c2nccnc12 [Aloisine A, RP107] | 0.913 ± 0.06 | 0.884 ± 0.048 | 0.77 ± 0.032
32 | COc1cc2ncn(-c3cc(OCc4ccccc4S(C)(=O)=O)c(C#N)s3)c2cc1OC [IKK-3 Inhibitor IX] | 1.02 ± 0.11 | 0.843 ± 0.084 | 0.764 ± 0.036
33 | Cn1c(O)c(-c2[nH]c3ccccc3c2N=O)c2ccc(Br)cc21 [GSK-3 Inhibitor IX, Control, MeBIO] | 0.976 ± 0.047 | 0.964 ± 0.014 | 0.8454 ± 0.0073
